Assay results from the supplement of paper PMC6897291.

What was measured:
[1] = tested on: U-2932; assay: growth inhibition by drug alone (1 - RLU/untreated control) (fraction); higher = stronger inhibition; conditions: 177Lu-lilotomab satetraxetan 0 ug/ml
Method in brief: (§1)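 Growth inhibition was calculated from RealTime-Glo RLU against untreated no-drug wells. Values equal 1 − RLU/mean of 48 untreated no-drug wells per plate, read daily from day 3 after 1 h at 37°C. RIVA and U-2932 cells, with or without 18 h pretreatment by a radiolabelled anti-CD37 antibody conjugate (~600 MBq/mg; 0.5 µg/ml RIVA, 1 µg/ml U-2932), were washed and plated at 3,000 cells/well on compound-printed plates at 10/100 nM (RIVA) or 10/1,000 nM (U-2932).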

[2] = tested on: RIVA; assay: as above; conditions: 177Lu-lilotomab satetraxetan 0 ug/ml
Method in brief: as §1

[3] = tested on: U-2932; assay: growth inhibition by drug plus 177Lu-lilotomab satetraxetan (1 - RLU/untreated control) (fraction); higher = stronger inhibition; conditions: 177Lu-lilotomab satetraxetan 1 ug/ml
Method in brief: as §1

[4] = tested on: RIVA; assay: as above; conditions: 177Lu-lilotomab satetraxetan 0.5 ug/ml
Method in brief: as §1

SMILES | growth inhibition by drug alone ([1]; 10 nM, time (day): 3) | growth inhibition by drug alone ([1]; 10 nM, time (day): 4) | growth inhibition by drug alone ([1]; 10 nM, time (day): 5) | growth inhibition by drug alone ([1]; 10 nM, time (day): 6) | growth inhibition by drug alone ([1]; 1000 nM, time (day): 3) | growth inhibition by drug alone ([1]; 1000 nM, time (day): 4) | growth inhibition by drug alone ([1]; 1000 nM, time (day): 5) | growth inhibition by drug alone ([1]; 1000 nM, time (day): 6) | growth inhibition by drug alone ([2]; 10 nM, time (day): 3) | growth inhibition by drug alone ([2]; 10 nM, time (day): 4) | growth inhibition by drug alone ([2]; 10 nM, time (day): 5) | growth inhibition by drug alone ([2]; 10 nM, time (day): 6) | growth inhibition by drug alone ([2]; 100 nM, time (day): 3) | growth inhibition by drug alone ([2]; 100 nM, time (day): 4) | growth inhibition by drug alone ([2]; 100 nM, time (day): 5) | growth inhibition by drug alone ([2]; 100 nM, time (day): 6) | growth inhibition by drug plus 177Lu-lilotomab satetraxetan ([3]; 10 nM, time (day): 3) | growth inhibition by drug plus 177Lu-lilotomab satetraxetan ([3]; 10 nM, time (day): 4) | growth inhibition by drug plus 177Lu-lilotomab satetraxetan ([3]; 10 nM, time (day): 5) | growth inhibition by drug plus 177Lu-lilotomab satetraxetan ([3]; 10 nM, time (day): 6) | growth inhibition by drug plus 177Lu-lilotomab satetraxetan ([3]; 1000 nM, time (day): 3) | growth inhibition by drug plus 177Lu-lilotomab satetraxetan ([3]; 1000 nM, time (day): 4) | growth inhibition by drug plus 177Lu-lilotomab satetraxetan ([3]; 1000 nM, time (day): 5) | growth inhibition by drug plus 177Lu-lilotomab satetraxetan ([3]; 1000 nM, time (day): 6) | growth inhibition by drug plus 177Lu-lilotomab satetraxetan ([4]; 10 nM, time (day): 3) | growth inhibition by drug plus 177Lu-lilotomab satetraxetan ([4]; 10 nM, time (day): 4) | growth inhibition by drug plus 177Lu-lilotomab satetraxetan ([4]; 10 nM, time (day): 5) | growth inhibition by drug plus 177Lu-lilotomab satetraxetan ([4]; 10 nM, time (day): 6) | growth inhibition by drug plus 177Lu-lilotomab satetraxetan ([4]; 100 nM, time (day): 3) | growth inhibition by drug plus 177Lu-lilotomab satetraxetan ([4]; 100 nM, time (day): 4) | growth inhibition by drug plus 177Lu-lilotomab satetraxetan ([4]; 100 nM, time (day): 5) | growth inhibition by drug plus 177Lu-lilotomab satetraxetan ([4]; 100 nM, time (day): 6)
CC(=O)c1c(C)c2cnc(Nc3ccc(N4CCNCC4)cn3)nc2n(C2CCCC2)c1=O | 0.0532 | 0.0389 | -0.0177 | -0.186 | -0.0353 | -0.0097 | -0.082 | -0.259 | -0.0338 | -0.0722 | -0.148 | -0.339 | -0.149 | -0.13 | -0.138 | -0.285 | -0.0112 | 0.0266 | 0.0227 | 0.0699 | -0.111 | -0.00616 | -0.0131 | -0.0632 | 0.392 | 0.527 | 0.548 | 0.545 | 0.281 | 0.427 | 0.426 | 0.392
CCOc1cc2ncc(C#N)c(Nc3ccc(OCc4ccccn4)c(Cl)c3)c2cc1NC(=O)/C=C/CN(C)C [Neratinib (HKI-272)] | -0.0556 | -0.0442 | -0.0146 | 0.0157 | -0.0267 | -0.00012 | -0.0352 | -0.0269 | -0.145 | -0.144 | -0.165 | -0.233 | -0.0145 | -0.0628 | -0.098 | -0.14 | -0.0172 | -0.00319 | 0.0327 | 0.194 | -0.0673 | 0.003 | 0.00224 | 0.0815 | 0.358 | 0.498 | 0.529 | 0.541 | 0.367 | 0.422 | 0.425 | 0.419
COc1c(C)c2c(c(O)c1C/C=C(\C)CCC(=O)OCCN1CCOCC1)C(=O)OC2 [Mycophenolate mofetil (CellCept)] | 0.0454 | 0.0504 | -0.00114 | -0.00474 | 0.727 | 0.792 | 0.743 | 0.673 | 0.15 | 0.0186 | -0.0505 | -0.245 | 0.284 | 0.214 | 0.154 | 0.0335 | 0.0524 | 0.064 | 0.0624 | 0.115 | 0.826 | 0.893 | 0.89 | 0.878 | 0.413 | 0.511 | 0.534 | 0.55 | 0.554 | 0.581 | 0.583 | 0.539
COc1cc(C(=O)NC(=S)Nc2cccc(NC(=O)c3ccccc3)c2)cc(OC)c1OC | 0.147 | 0.139 | 0.0192 | -0.0981 | 0.0988 | 0.139 | 0.108 | 0.0418 | 0.0482 | 0.0356 | 0.0061 | -0.153 | 0.0949 | 0.0458 | 0.00408 | -0.0801 | 0.0383 | 0.0678 | 0.111 | 0.148 | -0.0454 | 0.0986 | 0.0849 | 0.125 | 0.491 | 0.568 | 0.58 | 0.595 | 0.562 | 0.589 | 0.588 | 0.568
COC(=O)Nc1ccc(-c2nc(N3CCOCC3)c3cnn(C4CCN(C(=O)OC)CC4)c3n2)cc1 | 0.122 | 0.107 | 0.0346 | -0.00417 | 0.454 | 0.381 | 0.375 | 0.388 | 0.0376 | 0.1 | 0.0593 | -0.105 | 0.0485 | 0.0181 | 0.033 | 0.00434 | 0.113 | 0.147 | 0.233 | 0.252 | 0.395 | 0.315 | 0.348 | 0.433 | 0.624 | 0.663 | 0.677 | 0.664 | 0.468 | 0.537 | 0.55 | 0.563
COc1cc2ncnc(Nc3ccc(F)c(Cl)c3)c2cc1OCCCN1CCOCC1 [Gefitinib (Iressa)] | 0.0523 | -0.0185 | -0.0608 | -0.248 | -0.147 | -0.0975 | -0.157 | -0.226 | -0.00639 | -0.111 | -0.168 | -0.438 | -0.234 | -0.33 | -0.334 | -0.479 | -0.0292 | -0.0156 | -0.0275 | 0.0384 | -0.218 | -0.0647 | -0.0381 | 0.0874 | 0.402 | 0.522 | 0.546 | 0.553 | 0.408 | 0.485 | 0.503 | 0.494
NC(=O)c1ccc(I)c([N+](=O)[O-])c1 [Iniparib (BSI-201)] | -0.0132 | -0.0395 | -0.0441 | -0.012 | -0.105 | -0.0771 | -0.0716 | -0.0297 | -0.235 | -0.257 | -0.288 | -0.389 | -0.378 | -0.352 | -0.395 | -0.471 | -0.0638 | -0.00415 | 0.0467 | 0.129 | -0.0685 | -0.00507 | 0.0384 | 0.191 | 0.437 | 0.491 | 0.504 | 0.513 | 0.436 | 0.495 | 0.516 | 0.523
